Source: PubChem BioAssay AID1852 (Sanford-Burnham Center for Chemical Genomics, 2009)
Screen size: about 2,500 compounds; about 1,100 (44%) were called active.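 The calls were made as follows: active = inhibition above 50% at 4 µM in the single-point screen; inactive = inhibition of 50% or less.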 The set was probably picked from earlier hits. This is one part of the list.

experiment: TNF-a-driven NF-kB reporter inhibitors, primary screen, selectivity assay for NOD1/NOD2 signaling inhibitor project, cell-based, HEK293T NF-kB-Luc, luminescence (AID 1852); conditions: TNF-a induced, 14 h, at 4 µM, stronger effect = higher value

inhibition, inactive:
CCC(C)Cn1c(C(C)C)nc2ccccc21 (stereo unspecified) -3%
Cc1ccc(SCc2cc(=O)[nH]c(SCC(=O)Nc3cc(Cl)ccc3Cl)n2)cc1 28.1%
Cc1ccc(CSc2nc(-c3ccccc3)c(C#N)c(=O)[nH]2)cc1 -18%
CCc1cccc(C)c1NS(=O)(=O)c1cccs1 -2.7%
COc1cc(/C=C2\SC(=S)N(CCC(=O)Nc3ccccc3)C2=O)cc(OC)c1OC 6.8%
Cc1cccc2cc3c(N)c(C(=O)Nc4ccc(N5CCOCC5)cc4)sc3nc12 36.4%
Cc1nc2cc(NC(=O)c3ccc([N+](=O)[O-])s3)ccc2s1 31.8%
Cc1cc(-c2ccc(C)c(S(=O)(=O)N3CCN(c4ccc([N+](=O)[O-])cc4)CC3)c2)on1 16.8%
Cc1cc(C(=O)Nc2ccccc2C(=O)O)ccc1NC(=O)COc1ccccc1Cl -11.7%
COc1ccc(C(C(=O)NC2CCCCC2)N(C(=O)CCl)c2ccc(Cl)cc2)cc1 (stereo unspecified) 20.4%
O=C(Nc1ccc(Br)cc1)c1ccc(F)c(S(=O)(=O)N2CCN(c3ccccn3)CC2)c1 36.8%
COC(=O)C1=C(C)N(c2ccc(F)cc2)/C(=C/c2ccc(O)cc2)C1=O -3%
Cc1cccc(Nc2ncnc3onc(-c4cccc(Cl)c4)c23)c1C 15.5%
Cc1cc(C(=O)CCl)c(C)n1CCc1ccccc1 47.1%
Fc1ccc2[nH]c3c(N4CCc5ccccc5C4)ncnc3c2c1 45.8%
CCC(C)NC(=O)Cn1cnc2sc(C)c(S(=O)(=O)N3CCN(c4ccccc4OC)CC3)c2c1=O (stereo unspecified) 9.7%
COc1cccc(Cn2c(NCc3cccnc3)nc3c2c(=O)n(C)c(=O)n3C)c1 37.8%
CCN1/C(=C/c2ccc3cc(C)ccc3[n+]2CC)Sc2cc(C)ccc21 48.9%
COc1cc(/C=C2/C(=O)NN(c3cccc(Cl)c3)C2=O)cc(Br)c1O 0.8%
CCn1c(=O)c([N+](=O)[O-])c(N2CCN(Cc3ccc4c(c3)OCO4)CC2)c2ccccc21 38.9%
CCn1cc(CN2CCCC(C(=O)c3ccc(-c4ccccc4)cc3)C2)cn1 (stereo unspecified) 5.2%
COc1cccc(CNc2ncnc3cc(Cl)ccc23)c1 49.2%
Cc1c(O)ccc(/C=N/Nc2nc(-c3cccnc3)nc3ccccc23)c1O -60%
Cc1nc(N2CCC(C)CC2)c2c(C)c(C(=O)Nc3cc(F)ccc3C)sc2n1 -61.2%
Fc1ccc(F)c(CNc2ncnc3cc(Cl)ccc23)c1 8.3%
C=CCN(C(=O)CCc1ccccc1OC)c1nc(-c2ccc(S(C)(=O)=O)cc2)cs1 -10.1%
COc1ccc(S(=O)(=O)Nc2ccc(OCC(=O)O)cc2)c2ccccc12 -2.2%
CN(C)S(=O)(=O)c1cc(NC(=O)CSc2nn(-c3ccc(Cl)cc3)c(=S)s2)ccc1Cl -20.5%
O=C(/C=C/c1ccncc1)c1ccc2c(c1)OCCO2 -1.4%
Cc1cccc(-n2ncc3c(N(C)C4CCCCC4)ncnc32)c1 -64.4%
O=C(CN1C(=O)c2cccnc2Oc2ccc(Cl)cc21)NCCCc1ccccc1 12%
Cc1nc([N+](=O)[O-])c(Sc2nc3ccccc3[nH]2)n1Cc1ccccc1 36.1%
Cc1ccccc1-c1nc(CS(=O)(=O)CC(=O)NCCc2ccccc2)c(C)o1 10%
Cc1ccc(-c2nc(NC(=O)c3nn(C)cc3[N+](=O)[O-])sc2C)cc1 39.6%
Cc1cc(NC(=O)c2ccccc2NS(=O)(=O)c2c(C)c(C)cc(C)c2C)no1 9.8%
Cc1ccc(NS(=O)(=O)c2ccc(-n3cccn3)cc2)c(C)c1 40.7%
CS(=O)(=O)C1=NN2C(=N)/C(=C\c3ccc(OCCOc4ccccc4)cc3)C(=O)N=C2S1 -28.3%
C/C(Cl)=C\Cn1c(O)c(N=NC(N)=S)c2ccccc21 35.2%
CCSc1nsc(NC(=O)Nc2cccc(F)c2)n1 46.9%
N=c1c2c(n(Cc3ccc(Cl)cc3)c3c1CCC3)CCC2 12.4%
Cc1ccnc(OC(C(=O)O)C(OCc2ccccc2)(c2ccc(F)cc2)c2ccc(F)cc2)n1 (stereo unspecified) -7.9%
Cc1ccc(N=c2c([N+](=O)[O-])nn(-c3ccc4c(c3)OCCO4)n2O)cc1F 0.1%
CC(=O)N1CC(C)Sc2ccc(S(=O)(=O)NCc3ccc(Cl)cc3)cc21 (stereo unspecified) 11.8%
CC1=CC(C)(C)Nc2ccc(OC(=O)CN3C(=O)C4CCCCC4C3=O)cc21 (stereo unspecified) 42.7%
O=c1c2cc([N+](=O)[O-])ccc2nc(CN2CCN(c3ccccn3)CC2)n1-c1ccccc1F 2.4%
CCCC1/C(=N/O)CC(c2ccccc2)NC1c1ccccc1 (stereo unspecified) 31.6%
N#Cc1ccsc1NC(=O)c1cccc([N+](=O)[O-])c1 20.9%

inhibition, active:
Cc1oc(-c2cc(F)ccc2F)nc1CN1CCN(c2ncnc3ccccc23)CC1 104%
COc1ccccc1/C=C/C(=O)c1c2c(c(C)[nH]c1=O)CCCC2 80.6%
O=C(N/N=C/c1ccc([N+](=O)[O-])o1)c1ccccc1NS(=O)(=O)c1cccs1 61.1%
C/C(=N\NC(=O)c1cccc(Br)c1)c1ccccn1 98%
O=C(Nc1ccccn1)C1CCN(c2ncnc3c2nc2n3CCCCC2)CC1 66.3%
CCN1/C(=C/C=C/C=C/C=C/c2sc3ccccc3[n+]2CC)Sc2ccccc21 62.2%
O=C(/C=C/c1ccc([N+](=O)[O-])cc1)Nc1cccc(C(=O)Nc2ccccc2C(=O)O)c1 65.5%
NC(=O)c1sc2nc3c(c(-c4cccs4)c2c1N)CCCCC3 90%
OCCCNc1nccc(-c2cc(Nc3cccc(Cl)c3)ncn2)n1 98.2%
NC(=O)c1sc2nc3c(c(-c4ccco4)c2c1N)CCCC3 83.5%
Cc1cccc(/C=N/NC(=O)c2cccc([N+](=O)[O-])c2)n1 97.4%
C=CCSc1nc2ccccc2n1C(=O)/C=C/c1ccc(OC)c(OC)c1 89.7%
O=C(c1cc(COc2cccc3cnccc23)on1)N1CCCC(CCCO)C1 (stereo unspecified) 61.6%
COc1ccccc1Nc1nc(-c2sc(NC(=O)c3ccco3)nc2C)cs1 82.3%
Cc1ccc(C(=O)O/N=C(\N)c2ccccn2)c(C)c1 61.4%
CC(=O)c1cccc(NS(=O)(=O)c2ccc(-c3cnc(C4CC4)o3)cc2)c1 66.3%
O=C(CCCN1C(=O)/C(=C/c2ccccc2Cl)SC1=S)NNC(=O)c1ccncc1 87%
CC(=O)Cn1ncc(Br)c(Br)c1=O 95%
N#C/C(=C(/O)COC(=O)CSc1ccc(Cl)cc1)c1nc2ccccc2[nH]1 93.2%
N#Cc1cccc(NC(=O)COC(=O)c2ccccc2C(=O)c2ccc(Cl)c([N+](=O)[O-])c2)c1 83.2%
COc1ccc(-c2cnc(N)nc2-c2ccc(OC)cc2O)cc1 70.5%
CC1Cc2cc(-c3csc(NC(=O)Cc4cccs4)n3)ccc2N1S(C)(=O)=O (stereo unspecified) 60.6%
O=c1cc(C(F)(F)F)nc(SCc2cccc3ccccc23)[nH]1 61.3%
CCCCCCCC[n+]1cccc2c3ccccc3ccc21 83.6%
Cc1cc(C(=O)CCl)c(C)n1-c1cccc(S(=O)(=O)N2CCOCC2)c1 52.4%
Cc1cccc(-c2nnc(NC(=O)c3ccc(Cl)cc3)o2)c1 102%
O=S(=O)(c1ccc(N=C2NN=C(c3cc(F)ccc3F)CS2)cc1)N1CCOCC1 77.4%
CC(C)(C)c1ccc(C(=O)O/N=C(\N)c2ccccc2)cc1 51%
Cc1cc(Cl)c(S(=O)(=O)N2CCN(c3ccc(F)cc3)CC2)cc1OCC(=O)NC1CCCCC1 69.7%
Cc1ccc(NC2=C/C(=N\S(=O)(=O)c3cccs3)c3ccccc3C2=O)c(C)c1 102%
O=C(NCc1cccs1)c1nc2c(nnn2Cc2ccccc2Cl)c(=O)[nH]1 98.2%
O=C(C1CCC(CNS(=O)(=O)c2cccs2)CC1)N1CCN(c2ccc(Cl)cc2)CC1 (stereo unspecified) 67.1%
COc1ccc(OC)c(S(=O)(=O)Nc2ccc(O)c3ccccc23)c1 62.6%
CCOC(=O)N=Nc1c2ccccc2c2nc3no[nH]c3nc12 105%
O=S1(=O)C=C(Sc2nnc(-c3ccccc3)o2)c2ccccc21 70.6%
CCc1ccc(S(=O)(=O)/N=C2\C=C(Nc3ccc(O)cc3)C(=O)c3ccccc32)cc1 106%
Cc1ccc(CSC(Nc2ccc(F)cc2)=C(C#N)C#N)cc1 74.6%
Cc1cc(Cl)c(S(=O)(=O)N2CCCCCC2)cc1OCC(=O)NC1CCCCC1 55.3%
COc1ccc(CCNc2ncnc3sccc23)cc1OC 60.1%
COC(=O)N1C(=O)[C@@](Cc2ccccc2)(c2ccccc2)N1C(=O)OC 59.8%
Cc1cc(C(=O)NC2CCCc3c2cnn3-c2ccc(C)c(C)c2)n(C)n1 (stereo unspecified) 74.6%
C/C(=N\NC(=O)c1ccc(-c2ccccc2)cc1)C1C(=O)c2ccccc2C1=O 93.6%
COc1ccc(-c2cc(C(F)(F)F)nc(S(=O)(=O)CCCC(=O)Nc3cccnc3Cl)n2)cc1OC 88.1%
CC(=O)N1CCCc2cc(S(=O)(=O)N3CCCC(C(=O)N4CCN(c5cccc(Cl)c5)CC4)C3)ccc21 (stereo unspecified) 57.4%
O=C(N/N=C/c1ccc([N+](=O)[O-])o1)c1ccc2c(c1)OCO2 71.8%
Nc1c(Cl)ncnc1N/N=C/c1ccccn1 109%
CN(C)c1ccc(C(=O)Nc2nnc(-c3ccc(Cl)cc3)o2)cc1 106%
COc1ccc(NC(=O)/C(Cl)=C(/Cl)S(=O)Cc2ccc(Cl)cc2)cn1 (stereo unspecified) 89%
COC(=O)C1CCCCN1C(=O)c1cc(COc2cccc3cnccc23)on1 (stereo unspecified) 53.1%
